Data on 26 molecules can be found in PubChem BioAssay AID720621 (The Scripps Research Institute Molecular Screening Center, 2013).

The other results are listed elsewhere or left out. Values without a mark were called inactive. Calls of active or inactive are those of the source.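 Rule for the calls: active = inhibition above the mean of test compounds lying between the control limits plus 3 SD of those (cut at about 14% in these data); inactive = the rest.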

In this assay the target is Fibrinogen beta chain (Homo sapiens) (UniProt P02675). Nature of the assay: DD(E) binders in alternate-peptide displacement assay, confirmation, counter-screen for fibrin DD(E)-Tn6 binding project, biochemical, fluorescence polarization, human fibrin (AID 720621).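 Note: 0% = median of compound wells and 100% = wells with Aha-Tn7 blocking peptide.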 The settings on record: TRITC-Tn6 fluorescence polarization displacement, at 8.3 µM, stronger effect = higher value, 0% = median of compound wells, not DMSO. In general terms: A counterscreen serves to expose hits that act by an unwanted route or on another target.
Sequence of Fibrinogen beta chain (Homo sapiens) (P02675 whole entry, looked up): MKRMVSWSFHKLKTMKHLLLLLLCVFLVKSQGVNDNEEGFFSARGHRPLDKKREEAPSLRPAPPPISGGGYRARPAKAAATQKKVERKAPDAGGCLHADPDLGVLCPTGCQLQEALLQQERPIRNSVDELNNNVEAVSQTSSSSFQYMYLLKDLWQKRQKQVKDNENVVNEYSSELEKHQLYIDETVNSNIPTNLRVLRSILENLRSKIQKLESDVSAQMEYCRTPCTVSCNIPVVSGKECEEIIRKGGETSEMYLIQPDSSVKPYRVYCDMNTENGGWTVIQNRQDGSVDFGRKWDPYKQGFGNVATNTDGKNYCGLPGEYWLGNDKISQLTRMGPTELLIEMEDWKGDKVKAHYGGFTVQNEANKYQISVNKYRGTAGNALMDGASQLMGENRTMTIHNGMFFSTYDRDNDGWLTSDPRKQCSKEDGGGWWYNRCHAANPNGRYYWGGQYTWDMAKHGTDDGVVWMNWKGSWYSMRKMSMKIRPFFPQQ
For orientation: inhibition means the change of the read-out against control, counted positive when it falls. For `CN1c2ccc(C=O)c3c(C=O)ccc(c23)N(C)C1(C)C`, the inhibition is 1.94%.

Consider `Cc1cc2nc3c(=O)[nH]c(=O)nc-3n(C[C@H](O)[C@H](O)[C@H](O)CO)c2cc1C`, for which the inhibition is 53.3% (active).

In the case of `CCc1ccccc1NC(=S)Nc1cc(OC)c(NC(=O)C(C)C)cc1OC`, the inhibition is 2.55%.

Regarding `Cc1cc2cc(CNC(=O)c3ccc(S(=O)(=O)N4CCOCC4)cc3)ccc2[nH]1`, the inhibition was -5.66%.

As for `Oc1ccc(N=Cc2sc3ccccc3c2Cl)cc1`, the inhibition is -3.72%.

Consider `Cc1cc2ccccc2n1CCNC(=O)COc1ccc2ccccc2c1`, for which the inhibition is 4.66%.

With `Cc1nnsc1S(=O)(=O)Cc1ccccc1Cl`, the inhibition was -7.19%.

As to `COc1ccc(Nc2nc(-c3cccnc3)nc3ccccc23)cn1`, the inhibition was 1.38%.

With `O=C(Nc1cccc(-c2nc3ccccc3[nH]2)c1)c1ccc(C(=O)Nc2cccc(-c3nc4ccccc4[nH]3)c2)cc1`, the inhibition is 4.67%.

With `COc1ccc(N2C(=O)NC(NS(=O)(=O)c3ccc(Cl)cc3)(C(F)(F)F)C2=O)cc1` (stereo unspecified), the inhibition is 9.3%.

Consider `Cc1cc(C)c2nc(NC(=O)C3CCCO3)sc2c1` (stereo unspecified), for which the inhibition is 9.86%.

As for `Cc1ccc(-c2nn(-c3ccccc3)cc2/C=C/C(=O)Nc2cccc(S(N)(=O)=O)c2)cc1`, the inhibition is 9.5%.

As to `Cc1ccc(NC(=O)CN2CCc3ccccc3C2)cc1`, the inhibition is -3.5%.

Regarding `Cc1ccc(-c2nc(C)sc2CC(=O)O)cc1`, the inhibition was 1.12%.

`CCc1cc(-c2nnc(SCC(=O)NC3CC3)n2C)cs1`: the inhibition was 0.11%.

Take `Cc1nn(C)cc1N1C(=O)c2cccc3c(N)ccc(c23)C1=O`: the inhibition is 12.5%.

`CONc1nc2nonc2nc1NOC`: the inhibition was 0.1%.

On to `CCOC(=O)N1CCN(Cc2nc(N)nc(Nc3ccc(C)cc3)n2)CC1`, for which the inhibition was -2.92%.

As for `CCOCC(=O)NCc1ccc2c(c1)cc(C)n2C`, the inhibition is 3.45%.

As to `COc1ccc(Nc2nc(-c3ccccc3)cs2)cc1`, the inhibition is 3.89%.

Consider `CCC1C(=O)NCCN1C(=O)c1ccc2nc(Cc3ccc(OC)cc3)oc2c1` (stereo unspecified), for which the inhibition was -2.38%.

Consider `O=c1cc(Cn2nnc(-c3ccc(Cl)cc3)n2)nc2sccn12`, for which the inhibition was 0.44%.

Take `O=C(NCCNc1ccccc1[N+](=O)[O-])c1ccccc1F`: the inhibition was 1.36%.

In the case of `COc1cc(NC(=O)c2ccc(CNc3c(N4CCCC4)c(=O)c3=O)cc2)cc(OC)c1OC`, the inhibition is -3.04%.

As to `O=C(CCl)NNc1cccc(Cl)n1`, the inhibition was -4.59%.

Consider `O=c1[nH]n(-c2ccc([N+](=O)[O-])cc2)c(=O)c2ccccc12`, for which the inhibition was -1.25%.
